aSyn UTR act – Activators working through SNCA 5'UTR binding (MLPCN); alpha-synuclein 5'UTR reporter, activators screen; AID 1814; actives 7.1% (n = 300,000); activity score, % (tested at 7.5 µM), hits read low; in the data active means activity score below about -60%
* marks the source's active call; other numbers are inactive results. Only a sample is shown.

What do the screens show for `COC(=O)C(=Cc1ccc(OCc2ccc([N+](=O)[O-])cc2)c(OC)c1)C(=O)OC`?
aSyn UTR act: -259*

Results for COc1ccc(-c2cn3cc(C(=O)NN)ccc3n2)cc1 ?
aSyn UTR act: -92*

How did O=C(Nc1ccc(F)cc1)c1ccc2nsnc2c1 do in these assays?
aSyn UTR act: -175*

What do the screens show for `CCOc1ccc(NC(=O)c2ccccc2OC)cc1`?
aSyn UTR act: -140*

What do the screens show for `CCCCC(=O)Nc1ccc2c(c1)oc1ccccc12`?
aSyn UTR act: -251*

Results for CCc1ccc(-c2cc(N)n(-c3ccccc3)n2)cc1 ?
aSyn UTR act: -121*

How did CC(=O)NC(c1ccccc1)c1nc2ccccc2[nH]1 (centres undefined) do in these assays?
aSyn UTR act: -64*

What do the screens show for `CCc1nc2ccc(C(=O)O)cc2nc1CC`?
aSyn UTR act: -63*

How did O=C(c1ccccc1)c1cc([N+](=O)[O-])ccc1N1CCOCC1 do in these assays?
aSyn UTR act: 101

What do the screens show for `CCCCn1nnc(NC(=S)NC(=O)c2cccs2)n1`?
aSyn UTR act: -114*

Results for Cc1cc2nc(-c3cccnc3SCC(=O)NC3CC3)[nH]c2cc1C ?
aSyn UTR act: -115*

How did O=C(Nc1ccc(-c2nc3cccnc3s2)cc1)C1CCCO1 (centres undefined) do in these assays?
aSyn UTR act: 87

Results for O=c1oc(/C=C/c2ccccc2)nc2sc3c(c12)CCC3 ?
aSyn UTR act: -212*

How did COc1cc(O)oc1C=Nc1ccc(C(=O)O)cc1 do in these assays?
aSyn UTR act: -91*

How did CC(C)CN1C(=O)c2ccc(NC(=O)c3ccco3)cc2C1=O do in these assays?
aSyn UTR act: -84*

What do the screens show for `N#Cc1ccccc1CSc1ccc(-c2nc3ccccc3[nH]2)cn1`?
aSyn UTR act: -120*

How did COc1ccc(NC(=O)Nc2nc3c(s2)CCCC3)cc1 do in these assays?
aSyn UTR act: -155*

What do the screens show for `Cc1[nH]c2ccccc2c1C(=O)CSc1ccccc1`?
aSyn UTR act: -86*

Results for CC1(C)Cc2c(c(N3CCOCC3)nc3sc(C(=O)Nc4ccccc4)c(N)c23)CO1 ?
aSyn UTR act: -74*

What do the screens show for `COc1ccc(-c2c(C)nn(-c3ccccc3)c2N)cc1`?
aSyn UTR act: -110*

Results for Cc1ccc(NC(=O)c2nc3nccc(C)n3n2)c(C)c1 ?
aSyn UTR act: -64*

Results for Cc1nc(C)c(-c2ccc(SCc3ccccc3C)nn2)s1 ?
aSyn UTR act: -97*

Results for CCc1ccc(-c2csc(NC(=O)COC(=O)CCc3nc4ccccc4s3)n2)cc1 ?
aSyn UTR act: -109*

Results for COc1cc([C@@H]2c3cc4c(cc3[C@H](O)[C@H]3COC(=O)[C@H]23)OCO4)cc(OC)c1OC ?
aSyn UTR act: 95

What do the screens show for `Cc1ccc(-c2noc(/C=C/c3ccccc3)n2)cc1`?
aSyn UTR act: -202*

How did COC(=O)c1sc(NC(=O)c2ccco2)nc1C do in these assays?
aSyn UTR act: -69*

What do the screens show for `O=C(CCc1nnc(-c2ccccc2)o1)NC1CCCCC1`?
aSyn UTR act: -66*

What do the screens show for `COc1ccccc1N1C(=O)S/C(=C\c2cc(C)n(C)c2C)C1=O`?
aSyn UTR act: -128*

What do the screens show for `CC(C)NC(=O)c1cc(-c2ccco2)on1`?
aSyn UTR act: -139*

Results for COc1ccc(C)cc1NS(=O)(=O)c1ccc(NC(=O)CN(c2cc([N+](=O)[O-])ccc2C)S(C)(=O)=O)cc1 ?
aSyn UTR act: 114

What do the screens show for `CC(=O)Oc1ccc(-c2csc(Nc3ccc(Cl)cn3)n2)cc1`?
aSyn UTR act: -135*

How did CCOc1ccc(-c2nc(C#N)c(NC3CC3)o2)cc1 do in these assays?
aSyn UTR act: -95*

How did COc1cccc2c1OCC(C(=O)Nc1nccs1)=C2 do in these assays?
aSyn UTR act: -122*

Results for CN1CCN(C(=O)/C=C/c2c(F)cccc2Cl)CC1 ?
aSyn UTR act: -68*

What do the screens show for `O=C(O)c1ccc(/C=N/Nc2ccc(F)cc2F)cc1`?
aSyn UTR act: -111*

How did CCc1cc2c(=O)c(-c3nc4ccccc4[nH]3)coc2cc1OC(=O)N1CCOCC1 do in these assays?
aSyn UTR act: -75*

How did Cc1nc2ccccc2n1CCCOc1ccccc1 do in these assays?
aSyn UTR act: -89*

How did O=C(N/N=C/c1c[nH]c2ccc(Br)cc12)c1ccccn1 do in these assays?
aSyn UTR act: -63*

Results for Cc1ccc(NC(=O)C(=O)c2ccc(C)cc2)cc1 ?
aSyn UTR act: -208*

How did COc1ccc(C(=O)N=c2sccn2C)cc1 do in these assays?
aSyn UTR act: -114*

What do the screens show for `C=CCSc1ncc(C(=O)OCC)c(N)n1`?
aSyn UTR act: -101*

Results for CN1CCN(/C=N/c2sc3c(c2C#N)CCCCC3)CC1 ?
aSyn UTR act: -147*

Results for Cc1cc(-c2n[nH]c(=S)n2/N=C/C(Cl)=C/c2ccccc2)n[nH]1 ?
aSyn UTR act: -164*

Results for O=C(CSCc1cccc(Br)c1)N1CCOCC1 ?
aSyn UTR act: -67*

Results for COc1ccc(C(=O)Nc2cc(C(=O)NCCc3ccccc3)ccc2Cl)cc1 ?
aSyn UTR act: -69*

How did O=S(=O)(Nc1ccc(F)cc1Cl)c1ccc(-c2cnc(C3CC3)o2)cc1 do in these assays?
aSyn UTR act: 68

Results for O=C(Nc1ccc(F)cc1F)Nc1csc2ccccc12 ?
aSyn UTR act: -67*

What do the screens show for `CN(C)/C=C/c1oc2ccc(O)cc2c1[N+](=O)[O-]`?
aSyn UTR act: -86*

Results for O=C(COc1ncnc2ccccc12)c1ccc(Cl)cc1 ?
aSyn UTR act: -204*

What do the screens show for `Cc1ccc2nc(NC(=O)C3CCN(S(=O)(=O)c4cnc[nH]4)CC3)sc2c1`?
aSyn UTR act: -78*

What do the screens show for `O=C(Nc1ccccc1)Nc1ccc2ccccc2n1`?
aSyn UTR act: -89*

How did COc1ncccc1-c1nnn(-c2ccccc2Br)n1 do in these assays?
aSyn UTR act: -88*

Results for CCOC(=O)c1ccc(NC(=O)C(=O)NCc2ccco2)cc1 ?
aSyn UTR act: -82*

How did O=C(c1ccccc1)c1cnc(-c2ccccc2)s1 do in these assays?
aSyn UTR act: -99*

How did CC(C)(C)CC(=O)Nc1cccc(-c2cn3cccnc3n2)c1 do in these assays?
aSyn UTR act: -107*

What do the screens show for `COCC(=O)Nc1nc(-c2ccccc2)ns1`?
aSyn UTR act: -78*

How did Cc1cccc(-n2[nH]c3c4c(ccc3c2=O)C(=O)c2ccccc2C4=O)c1 do in these assays?
aSyn UTR act: -62*

How did COc1cc(OC)cc(C(=O)Oc2ccc(/C=N/Nc3nc4ccccc4s3)cc2OC)c1 do in these assays?
aSyn UTR act: -513*

What do the screens show for `C=CCN1CCN(C(=O)CSc2ccccc2)CC1`?
aSyn UTR act: -103*

Results for Cc1ccnc(NC(=O)c2ccc(Cl)s2)c1 ?
aSyn UTR act: -104*

How did Nc1nc(F)nc2c1ncn2[C@@H]1O[C@H](CO)[C@@H](O)[C@H]1O do in these assays?
aSyn UTR act: 122

Results for COc1ccc(C2CC(c3ccc(OC)c(OC)c3)=NN2S(C)(=O)=O)cc1 (centres undefined) ?
aSyn UTR act: -169*

What do the screens show for `COc1ccccc1-c1c(C(F)(F)F)oc2cc(OS(C)(=O)=O)ccc2c1=O`?
aSyn UTR act: -101*

What do the screens show for `COc1cc(C(=O)Nc2ccc(C)cc2)c2ccccc2n1`?
aSyn UTR act: 82

What do the screens show for `Cc1ccc(-c2cc(=O)c3ccccc3[nH]2)cc1`?
aSyn UTR act: -77*

From PubChem BioAssay
